Laboratory results: PubChem BioAssay (NCATS)
Values without a mark were called inactive. Calls of active or inactive are those of the source. The rule behind the calls is not given here.

tested on: HIV-1 nucleocapsid protein NCp7 (binding to TG oligonucleotide); test: HIV Nucleocapsid (AID 346); conditions: HIV-1 NC / fluorescein-TGTGTGTG probe, fluorescence polarization;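 note: potency is for inhibitors that block NC binding and lower polarization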
Procedure: NCGC Assay Overview: HIV-1 nucleocapsid protein (HIV-1 NC) is a small (6.5 kDa) basic zinc-finger protein which participates in packaging of viral genomic RNA. The spacing and metal-chelating residues (3 Cys, 1 His) of the Cys-X2-Cys-X4-His-X4-Cys Zn fingers are conserved among all known retroviruses (J. Med. Chem. 1998, 41, 1371-1381). HIV-1 NC was assayed for its binding to the consensus sequence single-stranded 5'-TGTGTGTG. […] High salt was included to increase the stringency of binding and inhibitor screen. Reducing agents and zinc were present to stabilize the nucleocapsid zinc-finger protein.
NCGC Assay Protocol Summary: Buffer. Hepes pH 7.5, 250mM NaCl, 1uM ZnCl2. 0.004% polyethylene glycol 20000. TCEP (100 uM) and 2-Mercaptoethanol (5 mM), added fresh the day of the experiment. Reagents/Controls. 10 nM TG4xF only in columns 3 and 4 as negative control. 10 nM TG4xF/100 nM HIV-1 NC in columns 1, 2, 5-48. Titration of control compound NSC-13778 (from 20 mM, then 1:2) pin-transferred to column 2. Assay Steps. Two uL of reagents were dispensed to 1536-well Kalypsys black plates. The plates were centrifuged for 1 min at 1000 rpm. Compounds and controls (20 nL) were transferred via Kalypsys PinTool. The plates were incubated for 1 hr at room temperature, and then read on ViewLux (Perkin-Elmer). High-throughput CCD imager using fluorescein polarization filter set and 45 seconds exposure time.
Potency is the fitted concentration of half-maximal effect.

Row | Structure (SMILES) | Potency
1 | CS(=O)(=O)Nc1cccc(-c2nc(N3CCOCC3)c3ccccc3n2)c1 | > 20 µM
2 | Cc1noc(C)c1C(=O)N1CCC2(CC1)CCN(C(c1ccccc1)c1ccccc1)CC2 | > 20 µM
3 | CN1CCN(c2ncc3nc(-c4cccs4)c(=O)n(CCc4ccccc4)c3n2)CC1 | > 20 µM
4 | O=c1c(-c2cc(F)cc(F)c2)nc2cnc(N3CCNCC3)nc2n1Cc1ccc(F)cc1 | > 20 µM
5 | COc1ccc(NC(=O)N2CC3(CCN(S(=O)(=O)c4ccccc4)CC3)C2)cc1 | > 20 µM
6 | Cn1c(=O)c(-c2ccccc2)nc2cnc(Oc3ccccc3)nc21 | > 20 µM
7 | Cc1cccc(CNc2nc(-c3cccnc3)nc3ccccc23)c1 | > 20 µM
8 | COCCn1c(=O)c(-c2cccc(C#N)c2)nc2cnc(Nc3ccccc3)nc21 | 5.18 µM (active)
9 | CCNc1ncc2nc(-c3ccc(Cl)cc3)c(=O)n(C[C@H]3CCCO3)c2n1 | > 4 µM
10 | COc1ccccc1CN1CC[C@@]2(CCCN(C(=O)c3cc(C(F)(F)F)cc(C(F)(F)F)c3)C2)C1 | > 20 µM
11 | CN1CCN(c2ncc3nc(-c4ccc(F)cc4)c(=O)n(Cc4cccs4)c3n2)CC1 | > 20 µM
12 | CN1CCN(c2ncc3nc(-c4ccccc4)c(=O)n(Cc4ccc(F)cc4)c3n2)CC1 | > 20 µM
13 | COCC(=O)N1CCC2(CCCN(C(=O)Nc3ccccc3)C2)CC1 | > 20 µM
14 | CC(C)NC(=O)N1CC2(CCN(C(=O)c3ccco3)CC2)C1 | > 20 µM
15 | CN1CCN(c2cc(-c3ccccc3Cl)ncn2)CC1 | > 20 µM
16 | COc1ccccc1CN1CCC2(CC1)CCN(C(=O)c1c(C)noc1C)CC2 | > 20 µM
17 | O=S(=O)(c1ccccc1)N1CCC[C@@]2(CCN(c3ccncc3)C2)C1 | > 20 µM
18 | O=C(c1ccco1)N1CCC2(CC1)CN(c1cccc(-c3ccccc3)c1)C2 | > 20 µM
19 | O=c1c(-c2ccccc2)nc2cncnc2n1Cc1ccc(F)cc1 | > 20 µM
20 | COc1ccc(CNc2nc(-c3ccccc3OC)nc3ccccc23)c(OC)c1 | > 20 µM

Row | Structure (SMILES) | Potency
21 | COc1ccc(CNc2nc(-c3c(C)noc3C)nc3ccccc23)c(OC)c1 | > 20 µM
22 | COc1cccc(Nc2ncc3nc(-c4cccs4)c(=O)n(C[C@H]4CCCO4)c3n2)c1 | > 4 µM
23 | CCNc1ncc2nc(-c3cn(C)c4ccccc34)c(=O)n(-c3ccccc3)c2n1 | 16.4 µM
24 | Cc1cccc(CNc2ccnc(-c3ccoc3)n2)c1 | > 20 µM
25 | COc1ncc2nc(-c3cccs3)c(=O)n(C)c2n1 | > 20 µM
26 | COCCn1c(=O)c(-c2cc(F)cc(F)c2)nc2cnc(OCc3ccccc3)nc21 | > 20 µM
27 | COc1ncc2nc(C)c(=O)n(CCC#N)c2n1 | > 20 µM
28 | CC(C)NC(=O)N1CCCC2(CCN(C(=O)c3csnn3)CC2)C1 | > 20 µM
29 | O=C(c1cc(C(F)(F)F)cc(C(F)(F)F)c1)N1CCC2(CC1)CN(c1ccccc1)C2 | > 20 µM
30 | CS(=O)(=O)N1CCC2(CC1)CN(c1cccc(-c3ccccc3)c1)C2 | > 20 µM
31 | CCNc1ncc2nc(CCc3ccccc3)c(=O)n(CCOC)c2n1 | > 20 µM
32 | COc1ccc(-n2c(=O)c(-c3ccc(Cl)cc3)nc3cnc(N4CCOCC4)nc32)cc1 | > 20 µM
33 | CN1CCN(c2ncc3nc(-c4cn(C)c5ccccc45)c(=O)n(CCC#N)c3n2)CC1 | > 20 µM
34 | COc1ccc(-c2nc3cnc(N4CCN(C)CC4)nc3n(Cc3ccc(F)cc3)c2=O)cc1 | > 20 µM
35 | COc1ccc2[nH]cc(CCNc3ncnc4ccc(-c5ccoc5)cc34)c2c1 | > 20 µM
36 | O=c1c(-c2ccc(F)cc2)nc2cnc(N3CCNCC3)nc2n1Cc1ccc(F)cc1 | > 20 µM
37 | N#Cc1cccc(NC(=O)N2CCCC3(CCN(C(=O)c4csnn4)CC3)C2)c1 | > 20 µM
38 | O=c1c(-c2cccs2)nc2cnc(Oc3cccc(Cl)c3)nc2n1C[C@H]1CCCO1 | > 20 µM
39 | CN1CCN(c2ncc3ncc(=O)n(CCC#N)c3n2)CC1 | > 20 µM
40 | c1ccc(Nc2ncncc2-c2ccc3c(c2)OCO3)cc1 | > 20 µM
